Several values for one entry are separate records, joined by “and”; a condition that tells them apart may be missing. Identical values can stand only once. The panel holds about 83,000 compounds, 20% with a hit somewhere; the sample as a whole holds those more often.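 Single-dose data. Exposure time 48 hours. Values below 10 considered active.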 Activity calls are given as the source filed them.

This test has as its system HL-60(TB) leukemia. The test is described as follows: NCI-60 one-dose screen, 48 h (100 = growth as untreated, 0 = no growth, -100 = all killed). Conditions: 10 µM unless noted.
As to `O=C(O)C1CCN(S(=O)(=O)c2ccc(-c3ccccc3)cc2)CC1`, the growth was 45.6% (inactive).
With `NC(=O)CSc1oc(-c2ccccc2)nc1S(=O)(=O)c1ccc(Br)cc1` the figure was 82.1% (inactive); with `O=C(C(=O)N1CCOCC1)c1ccc(O[C@H]2O[C@H](CO)[C@@H](O)[C@H](O)[C@@H]2O)cc1`, 113% (inactive).
The figure for `Cc1cc(C)c(N2C(=O)CC(Sc3ccccc3N)C2=O)c(C)c1` (stereo not drawn) is 68.8% (inactive); for `CO[C@]12C=C/C(=C(/C(=O)OCc3cccnc3)C(=O)CCCCCCCC[C@@]3(OC)C=C/C(=C(/C(=O)OCc4cccnc4)C(=O)CCCCCCCC1)O3)O2` it is -20.2% (active); for `Cc1c(C(=O)NC(Cc2ccccc2)C(O)C(=O)NCc2ccc(F)cc2)[nH]c2ccccc2c1=O` (stereo not drawn) it is 82% (inactive).
In the case of `CCCOc1cc2ccccc2cc1C(=O)Nc1nc(NC)c2c(ccc3nccc32)[nH]1`, the growth is -55.2% (active).
With `O=C1c2ccccc2C(c2ccccc2)C1c1ccccc1` (stereo not drawn) the figure was 76.4% (inactive).
With `CS(=O)(=O)Nc1ccc([N+](=O)[O-])cc1Oc1ccccc1`, the growth was 92.9% (inactive).
Regarding `CC(=O)c1ccc2c(c1)N(CCCN1CCN(CCO)CC1)c1ccccc1S2`, the growth was 73.9% (inactive) and 2.94% (active).
`COC(=O)c1ccc([N+](=O)[O-])c(C)c1`: the growth was 85.5% (inactive).
With `C#Cc1cccc(NC(=O)c2ccccc2NC(=O)CCl)c1` the figure was 91.6% [8.25 µM] (inactive); with `CC(=O)Nc1ccc2cc3ccc(NC(C)=O)cc3nc2c1`, 131% (inactive) and 96.4% (inactive).
